Compound activity deposited in PubChem by NMMLSC.
A selection: hits, their analogues and other compounds. The true share with any hit is near 0.91%.
Proteasome disasm – blocks ATP-dependent breakdown of the yeast 26S proteasome | anti-FLAG beads, GFP-proteasome disassembly, flow cytometry | inhibition of disassembly, % (concentration not given with the values) | 0.2% of 24,000 active;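 active means inhibition of disassembly above about 33%, limit read from the data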;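 further: higher percent means more bead fluorescence retained so stronger block of disassembly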
LNCaP diff act – activators of LNCaP prostate cell differentiation; 0.56% of 24,000 active; AID 795; side scatter shift, % at 10 µM; flow cytometry side scatter, 4 d;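 active means side scatter shift above 30%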;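 further: androgen-responsive LNCaP prostate cancer cells in charcoal-stripped serum medium; higher shift means more granular cells and more differentiation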
QS inhibitor – S. aureus quorum sensing inhibition. S. aureus RN6390 RNAIII-GFP reporter, AIP-induced, flow cytometry 3 h. inhibition, % at 2 µM. 0.3% of 24,000 active. AID 527;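 active means share of bacteria positive for the green fluorescent reporter and its mean brightness both inhibited by 50% or more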
Numbers stand for hits; i = inactive; nt = no result shown; ! = not confirmed by another sample.

SMILES	Proteasome disasm	LNCaP diff act	QS inhibitor
CC1=CC(=C2C(=O)c3ccccc3C2=O)C=C(C)O1	i	i	i
CC(=O)N1CCc2cc(C(=O)CN3CCCN(Cc4ccc(F)cc4)C3)ccc21	i	i	i
CCn1c(=O)cc(SCC(=O)Nc2ccccc2N2CCN(C)CC2)c2ccccc21	i	i	i
Cc1ccc(Cl)cc1N1CCN(S(=O)(=O)c2cnc[nH]2)CC1	i	i	i
Cn1nc(-c2ccc(Cl)cc2)c2cc(C(=O)N3CCOCC3)sc21	i	i	i
CCN(CC)CCCNC(=O)c1cc(-c2ccc(Cl)c(Cl)c2)on1	i	48.0	i
CC(C)(C)OC(=O)N1CCC(C(=O)N2CCOCC2)CC1	i	i	i
COc1ccc(Cl)cc1NC(=O)CSc1nnc(Cn2c(=O)sc3ccccc32)n1C	i	i	i
Cc1cc(NC(=O)CC(C)(C)C)nc2c1c(=O)oc1ccccc12	i	i	72!
COCCCNC(CC(=O)Nc1ccc(N(C)C)cc1)C(=O)O (stereo not drawn)	i	i	i
CCC(Sc1nc2sc(C(=O)OC)c(C)c2c(=O)n1N)C(=O)NCC1CCCO1 (stereo not drawn)	i	i	i
Cc1cccc2cc(C#N)c(SCCN3CCCCC3)nc12	i	40.0	i
COc1ccc(CN(Cc2cc3cc4c(cc3[nH]c2=O)OCO4)C(=O)NC2CCCCC2)cc1	i	i	i
Cc1ccc(/C(O)=C2\C(=O)C(=O)N(CCCN(C)C)C2c2ccccn2)cc1 (stereo not drawn)	i	i	i
CCN1CCN(c2cc(C)c3cc(NC(=O)c4cnccn4)ccc3n2)CC1	i	i	i
Cc1[nH]c(=O)cc2ccccc12	i	i	i
O=C(c1cnn2c1NC(c1ccco1)CC2C(F)(F)F)N1CCN(c2cccc(Cl)c2)CC1 (stereo not drawn)	i	i	i
O=c1cc(N2CCN(c3ccc(F)cc3)CC2)[nH]c(=O)n1C1CCCCC1	i	34	i
CC(C)(C)OC(=O)N1CCC(C(=O)N2CCCCCC2)CC1	i	31	i
O=C(O)CCc1cc(I)c(Oc2ccc(O)c(I)c2)c(I)c1	i	i	88
COc1ccc(-c2nnc(SCc3nnc(-c4ccc(Cl)cc4)o3)n2-c2ccccc2)cc1	i	i	i
COc1cccc(C2=NOC(C(=O)NCCN3CCOCC3)C2)c1 (stereo not drawn)	i	i	i
Cc1ccc(CS(=O)(=O)Cc2ccc(C(=O)NCc3ccccn3)o2)cc1	i	i	i
CCCC(C)C1C(C#N)=C(N)Oc2cc(C)oc(=O)c21 (stereo not drawn)	i	i	i
N#Cc1c(NC(=O)COC(=O)C2CC3C=CC2C3)oc(-c2ccccc2)c1-c1ccccc1 (stereo not drawn)	i	i	90.6
SMILES	Proteasome disasm	LNCaP diff act	QS inhibitor
CCCCn1c2c(c3ccccc31)CCc1nonc1-2	i	i	i
c1csc(CCNc2ncnc3sc4c(c23)CCC4)c1	i	i	67
CC(=O)N1C(=O)C(=C2C=C(C)OC(C)=C2)c2ccccc21	85	i	i
CC(=O)Oc1cccc(/C=c2\sc3nc(-c4ccco4)nn3c2=O)c1	i	i	i
CCCn1c(=NC(C)=O)c(C#N)cc2c(=O)n3cccc(C)c3nc21	66.9	i	i
COC(=O)c1ccccc1S(=O)(=O)N(Cc1cc2cc3c(cc2[nH]c1=O)OCO3)C1CCCCC1	i	41	i
Cn1nc(-c2ccc(Cl)cc2)c2cc(C(=O)NCC3CCCO3)sc21 (stereo not drawn)	i	i	i
Cc1nc(Nc2nc(=O)c3ccccc3n2C)nc2c(C)cccc12	i	i	i
CC1CCN(C(=O)CSc2ccc3nnc(-c4ccc(F)cc4)n3n2)CC1	i	i	i
CC(=O)c1sc(N2C(=O)c3oc4ccccc4c(=O)c3C2c2ccc(C)o2)nc1C (stereo not drawn)	i	i	i
O=C(O)c1ccc2c3c(ncnc13)-c1ccccc1C2=O	i	i	i
COc1ccc(Nc2nc(N3CCCC3)c3ccccc3n2)cc1	i	50.0	i
Cc1cccc(C2N(c3ccc(F)cc3)C(=O)C3CCCN32)c1 (stereo not drawn)	61	i	i
CN1CCN(CCCNC(=O)c2cc3c(-c4ccc(Cl)cc4)nn(C)c3s2)CC1	i	57.0	i
CCOC(=O)c1c(COc2ccccc2)oc2ccc(O)cc12	nt	nt	i
COc1ccc(-c2nc(CN3CCC(C(=O)NC(C)C)CC3)c(C)o2)cc1OC	i	i	i
N[C@@H](Cc1cc(I)c(Oc2ccc(O)c(I)c2)c(I)c1)C(=O)O	i	i	i
O=c1cc(N2CCC3(CC2)OCCO3)[nH]c(=O)n1C1CCCCC1	i	i	i
COC(=O)c1oc2ccc(Br)cc2c1NC(=O)CN1CCN(C)CC1	i	31	i
Cc1cccn2c(=O)c3cc(C(=O)NCc4ccccc4)c(=N)n(CCCN4CCOCC4)c3nc12	i	58	i
O=C1c2ccccc2C(O)(Cc2ccccc2)N1c1ccc2c(c1)OCO2 (stereo not drawn)	i	i	i
Cc1nnc(NCc2n[nH]c(=O)c3ccccc23)c2ccccc12	i	33	i
CN=C1CC(C)(C)CC(=O)/C1=C(/O)CCC(=O)NC	i	i	i
Cc1ccc(-n2nnc3c(=O)n(CC(=O)NCC4CCCO4)cnc32)cc1 (stereo not drawn)	i	i	i
